Screening results deposited in PubChem BioAssay by National Center for Advancing Translational Sciences (NCATS).
A selection: hits, their analogues and other compounds. The true share with any hit is near 7.5%.
KinaseGlo FLuc: counter-screen: inhibitors of Kinase-Glo firefly luciferase; actives 0.28% (n = 200,000); Kinase-Glo luciferase, ATP luminescence, 8 min; Potency, µM (top dose mostly 38.3 µM), for the others: top-dose activity change, negative = inhibition, hits mostly inhibitors; AID 1379; Q27757; note: % is set by controls: 0 for no effect and ±100 for the full control effect; nearly all actives have a fitted effect of over 60% in size
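Light output from Kinase-Glo luciferase with luciferin and 10 uM ATP in 50 mM imidazole pH 7.2, KCl, MgCl2, Tween 20, BSA; compound pin-delivered, 8-min ambient incubation, then luminescence read.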
FLuc counter: counter-screen for miR-21 project: firefly luciferase inhibitors or activators; purified FLuc, Km substrates, luminescence inhibition; Potency, µM (series often up to 57.5 µM), for the others: at the top dose activity change, negative = inhibition, usual class: inhibitors; actives 6.9% (n = 360,000);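 note: plate controls were vehicle for no effect and reference inhibitor for full effect; nearly all actives have a fitted effect of over 55% in size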
Target sequence (P08659 whole entry, looked up): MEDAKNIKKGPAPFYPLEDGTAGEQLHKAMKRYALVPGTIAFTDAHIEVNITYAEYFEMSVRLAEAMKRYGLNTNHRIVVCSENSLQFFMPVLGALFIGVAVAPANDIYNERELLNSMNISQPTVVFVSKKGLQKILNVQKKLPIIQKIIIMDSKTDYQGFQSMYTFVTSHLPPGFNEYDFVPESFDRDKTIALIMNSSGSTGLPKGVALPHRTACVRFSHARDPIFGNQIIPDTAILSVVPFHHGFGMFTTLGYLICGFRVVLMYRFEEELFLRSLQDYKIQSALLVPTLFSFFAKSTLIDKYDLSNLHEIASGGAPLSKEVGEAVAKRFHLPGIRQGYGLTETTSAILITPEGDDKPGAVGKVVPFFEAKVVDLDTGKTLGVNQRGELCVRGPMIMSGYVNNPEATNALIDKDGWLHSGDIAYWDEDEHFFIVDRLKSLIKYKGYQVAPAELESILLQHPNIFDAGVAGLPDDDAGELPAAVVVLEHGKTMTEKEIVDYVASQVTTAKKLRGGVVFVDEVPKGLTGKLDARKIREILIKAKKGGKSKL
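Biochemical qHTS of compounds, final roughly 60 µM downward over six points, against 10 nM purified firefly luciferase using Km concentrations of substrates (10 uM D-luciferin, 10 uM ATP) in Tris acetate pH 7.5 buffer; luminescence output.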
NPC1 prom act: NPC1 promoter activation; Huh7 NPC1 promoter luciferase reporter, 24 h; Potency, µM (doses to about 9.22 µM), for inactives: at the highest dose activation, usual class: activators; actives 2.4% (n = 320,000); note: % of control where 0% means no effect; nearly all actives have a fitted effect of over 60% in size
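Compounds in DMSO were transferred onto Huh7 NPC1-luciferase reporter cells pre-incubated 2 h; after 24 h at 37 °C, Amplite reagent was dispensed and luminescence recorded 10 min later.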
ELG1 genotoxic: inducers of genotoxicity in HEK293T ELG1-luciferase cells; HEK293T ELG1-luciferase reporter, luminescence, 16 h; Potency, µM (highest dose often 46 µM), without a hit: at the highest dose activity change, positive = activation, usual class: activators; actives 1.3% (n = 330,000); AID 504466; note: % of control where 0% means no effect; nearly all actives have a fitted effect of over 60% in size
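16 hr compound incubation (37 °C, 5% CO2) of HEK293T cells carrying luciferase-tagged ELG1; luciferase then measured by ONE-Glo luminescence after 30 min at RT.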
SMN2 splice enh: enhancers of SMN2 splice variant expression. Potency, µM (titrated, usually from 46.1 µM), for the others: top-dose activity change, positive = activation, most hits filed as activators. actives 2.8% (n = 210,000). HEK293 SMN2-luciferase splicing reporter, luminescence, 30-36 h. AID 1458; note: % of control where 0% means no effect; nearly all actives have a fitted effect of over 55% in size
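HEK293 cells carry an SMN2 […]–luciferase reporter in which exon 7 inclusion puts luciferase in frame. Cells were plated 10-12 h before compound addition, then incubated 30-36 h at 37C. ONE-Glo luminescence was read; sodium butyrate at 4.5 mM final served as control.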
Rab9 prom act: activates the Rab9 promoter; actives 2.8% (n = 320,000); Huh7 Rab9 promoter-luciferase reporter, luminescence, 24 h; AID 485297; Potency, µM (highest dose often 9.22 µM), for inactives: at the highest dose activation, negative = inhibition, actives largely listed as activators; note: % of control where 0% means no effect; nearly all actives have a fitted effect of over 60% in size
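Steps: seed 1500 Huh7 Rab9-luc cells per well, rest 2 h at 37 °C; add compound in DMSO; incubate 24 h; add luciferase reagent, 10 min ambient; read luminescence.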
* = called active by the depositor. Calls come from the whole dose curve; as a rule, active = well fitted curve in the direction sought with a large enough effect; inconclusive = small, poorly fitted or top-dose-only effect, or another doubt; inactive = no such curve, though single readings can be large; an effect the other way counts as inactive or inconclusive. Potency is the fitted concentration of half-maximal effect.

For Cc1cccc(OCc2nc(-c3nonc3N)no2)c1C the results were KinaseGlo FLuc 0.6%, FLuc counter inconclusive, NPC1 prom act 3.16µM*, ELG1 genotoxic 10.3µM*, SMN2 splice enh 10µM* and Rab9 prom act inconclusive.
`COc1cccc(NC(=O)Nc2ccc3nc(N4CCN(C)CC4)cc(C)c3c2)c1` gave FLuc counter 12µM*.
COc1cc(NC(=O)c2ccc3c(Cl)c4c(nc3c2)CCC4)cc(OC)c1OC was read as FLuc counter inconclusive and SMN2 splice enh 5.6%.
`O=C(Nc1ccc(N2CCCCC2)cc1)c1ccc2c(c1)OCCO2` gave KinaseGlo FLuc -17.1%, FLuc counter 1.69µM*, NPC1 prom act inconclusive, ELG1 genotoxic 3.0%, SMN2 splice enh -24.5% and Rab9 prom act 1.41µM*.
COc1ccc(C(=O)N/N=C(\C)c2cccc(NC(=O)c3ccc(F)cc3)c2)c(OC)c1 was read as FLuc counter 4.26µM*, NPC1 prom act 29.7%, ELG1 genotoxic 2.7% and Rab9 prom act 29.7%.
Screening COc1ccc(C(=O)N2CCN(c3ncnc4c(-c5ccccc5)nsc34)CC2)cc1 returned KinaseGlo FLuc 4.9%, FLuc counter -1.4%, NPC1 prom act -4.4%, ELG1 genotoxic -2.6%, SMN2 splice enh -87.3% and Rab9 prom act -5.8%.
`CCOC(=O)c1sc2nc3c(SCCC(=O)O)cc(C(=O)c4cc(OC)ccc4O)cn3c(=O)c2c1C` gave KinaseGlo FLuc 1.5%, FLuc counter 3.01µM*, NPC1 prom act 1.5%, ELG1 genotoxic 0.6%, SMN2 splice enh -19.6% and Rab9 prom act 1.6%.
Screening CC(C)CCNC(=O)c1ccc(Cl)c(NC(=O)Cc2ccccc2)c1 returned KinaseGlo FLuc 6.6%, FLuc counter -10.8%, NPC1 prom act -1.1%, ELG1 genotoxic -0.6%, SMN2 splice enh 9.1% and Rab9 prom act -1.9%.
For COc1ccc(-c2nnc(SCC(=O)Nc3ccc(Cl)cc3)s2)cc1 the results were FLuc counter -17.4%.
For COc1cccc(OC)c1C(=O)Nc1cccc(C(=O)Nc2cccc(C(=O)O)c2)c1 the results were FLuc counter 9.53µM*, NPC1 prom act 7.3%, ELG1 genotoxic -1.5% and Rab9 prom act 6.6%.
For Cc1cc(-c2n[nH]c(=S)o2)c(C)n1-c1ccccc1 the results were KinaseGlo FLuc -2.1%, FLuc counter 3.01µM*, NPC1 prom act inconclusive, ELG1 genotoxic inconclusive, SMN2 splice enh 7.08µM* and Rab9 prom act 2.51µM*.
For CCCCC[C@H](O)/C=C/[C@@H]1[C@H]2C/C(=C/CCCC(=O)O)C[C@H]2C[C@H]1O the results were KinaseGlo FLuc 1.4% and SMN2 splice enh 3.4%.
`CC(=O)Nc1ccc(/C=N/Nc2nc3ccccc3[nH]2)cc1` gave KinaseGlo FLuc -12.0%, FLuc counter 12µM*, NPC1 prom act inconclusive, ELG1 genotoxic -7.9%, SMN2 splice enh -29.5% and Rab9 prom act inconclusive.
Screening O=C(Nc1ccccc1F)NC1CCCCCCC1 returned FLuc counter 12µM*, NPC1 prom act inconclusive, ELG1 genotoxic inconclusive and Rab9 prom act 3.98µM*.
Screening O=C(NCc1cccnc1)C1CC(c2ccccc2O)=NO1 (stereo not given) returned FLuc counter 11.7%, NPC1 prom act -3.2%, ELG1 genotoxic 1.6% and Rab9 prom act 5.4%.
`CN(C)c1ccc(CN(Cc2ccco2)C(=O)c2ccc(F)cc2)cc1` gave FLuc counter 5.9% and SMN2 splice enh 5.2%.
`O=C(O)c1ccc(/C=N/NC(=O)c2cc(-c3cccs3)nc3ccccc23)cc1` gave KinaseGlo FLuc 0.2%, FLuc counter 6.01µM*, NPC1 prom act 1.9%, ELG1 genotoxic 9.1%, SMN2 splice enh 4.0% and Rab9 prom act 9.3%.
CCCCN(C)c1nc2c(S(=O)(=O)c3ccc(CC)cc3)nnn2c2ccc(Cl)cc12 was read as FLuc counter 2.6% and SMN2 splice enh inconclusive.
CCCCn1c(N)c(N(CCOC)C(=O)CSc2n[nH]c(-c3ccc(OC)cc3)n2)c(=O)[nH]c1=O was read as FLuc counter 23.9µM*, NPC1 prom act -6.5%, ELG1 genotoxic 3.4% and Rab9 prom act 13.5%.
CC(=O)c1cccc(OCC(O)CN2CCN(C(=O)c3ccco3)CC2)c1 (stereo not given) was read as FLuc counter 2.9%, NPC1 prom act 1.2%, ELG1 genotoxic -0.4% and Rab9 prom act 0.9%.
`Clc1ccc(OCc2noc(-c3ccsc3)n2)c(Cl)c1` gave FLuc counter 4.26µM*, NPC1 prom act 2µM*, ELG1 genotoxic inconclusive and Rab9 prom act 3.98µM*.
`O=C(N/N=C/c1ccc2ncccc2c1)c1cccc([N+](=O)[O-])c1` gave FLuc counter 3.38µM*, NPC1 prom act 13.8%, ELG1 genotoxic 1.8% and Rab9 prom act 13.7%.
For CCOC(=O)c1cnc(-n2nc(C)cc2C)nc1NC1CCCC1 the results were FLuc counter -1.4%, NPC1 prom act -7.0%, ELG1 genotoxic -8.6% and Rab9 prom act -13.0%.
Screening CCOC(=O)C1CCN(c2nc3ccccc3nc2C(C#N)C(=O)NCCc2ccccc2)CC1 (stereo not given) returned KinaseGlo FLuc -1.0%, FLuc counter 19µM*, NPC1 prom act inconclusive, ELG1 genotoxic 27.1%, SMN2 splice enh -7.1% and Rab9 prom act -3.3%.
`Cn1cccc1-c1nc2ccc(NC(=O)c3ccccc3)cc2[nH]1` gave KinaseGlo FLuc -0.3%, FLuc counter 15.1µM*, NPC1 prom act 16.2%, ELG1 genotoxic inconclusive, SMN2 splice enh 27.9% and Rab9 prom act 27.9%.
Screening Cc1cc(C(F)F)n2nc(C(=O)Nc3sc4c(c3C(N)=O)CCC4)nc2n1 returned KinaseGlo FLuc 0.1%, FLuc counter 12µM*, NPC1 prom act 2.4%, ELG1 genotoxic 1.3%, SMN2 splice enh -8.1% and Rab9 prom act -1.9%.
`O=C(N/N=C/c1cccc(F)c1)c1csc2c1CCCC2` gave KinaseGlo FLuc -0.7%, FLuc counter 4.78µM*, NPC1 prom act 1µM*, ELG1 genotoxic inconclusive, SMN2 splice enh 14.1µM* and Rab9 prom act 1.26µM*.
`CC(=O)Nc1csc2ccccc12` gave KinaseGlo FLuc -2.0%, FLuc counter 1.0%, NPC1 prom act 0.9%, ELG1 genotoxic -2.5%, SMN2 splice enh 17.7% and Rab9 prom act 0.1%.
Screening O=C(/C=C/c1ccccc1Cl)NCc1ccco1 returned KinaseGlo FLuc -4.9%, FLuc counter 23.9µM*, NPC1 prom act inconclusive, ELG1 genotoxic 8.7%, SMN2 splice enh 24.0% and Rab9 prom act -22.0%.
Screening O=C(Nc1ccccc1)Nc1csc2ccccc12 returned FLuc counter 12µM*, NPC1 prom act inconclusive, ELG1 genotoxic 16.6% and Rab9 prom act inconclusive.
For Cc1cccc(-n2ncc3c(NCc4ccccc4)ncnc32)c1 the results were KinaseGlo FLuc -2.6%, FLuc counter -17.4%, NPC1 prom act -16.4%, ELG1 genotoxic 18.4µM*, SMN2 splice enh 10µM* and Rab9 prom act -3.9%.
